test system: ABL1-phosphorylated; details: concentration: 1 μM,replicates: in singlicate; n = 1
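Note: KINOMEscan kinase panel screen.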

Structure (SMILES)	%Inh
CN(c1ccc2c(c1)nc(NCc1ccc(F)cc1)n2C)c1ccnc(Nc2ccc(CS(C)(=O)=O)cc2)n1.Cl [GW813244]	79%
Cn1ccc2ncnc(Oc3ccc(NC(=O)Nc4cnn(C(C)(C)C)c4)c(Cl)c3)c21	39%
O=C(Nc1cccc(C(F)(F)F)c1)c1cccc(Oc2ccc3nccn3n2)c1	17%
COc1cc2ncn(-c3cc(OCC4CCCCC4)c(C(N)=O)s3)c2cc1OC [GSK204559]	0%
Cc1n[nH]c2cc(Nc3ccnc(Nc4cccc(CN5CCOCC5)c4)n3)ccc12 [GW682569]	26%
CS(=O)c1ccc(-c2coc3ccc(-c4n[nH]c(=O)o4)cc23)cc1 (centres unmarked)	3%
Cl.Cl.NC[C@H](CC1CCCCC1)NC(=O)c1ccc(-c2ccnc3[nH]ccc23)s1 [GSK1581428]	0%
Cl.c1ccc(Oc2ccc(Nc3ccnc4cc(-c5ccc(CN6CCNCC6)o5)ccc34)cc2)nc1 [GW567142]	84%
O=C(Nc1cccc(Oc2ccc3nccn3n2)c1)Nc1cccc(C(F)(F)F)c1	15%
Cc1nnc(-c2ccc3occ(-c4ccc(S(C)=O)cc4)c3n2)o1 (centres unmarked)	30%
Cc1ccc(C(=O)Nc2ccc(Oc3ccc4nc(NC(=O)C5CC5)cn4c3)c(F)c2)c(=O)n1-c1ccccc1	98.3%
C[C@@H](Oc1cc(-n2cnc3cc(-c4cnn(C)c4)ccc32)sc1C(N)=O)c1ccccc1Cl [GSK580432]	63%
CCN1CCN(CCCC(=O)Nc2n[nH]c3nc(-c4ccc(O)cc4)c(Br)cc23)CC1 [SB-731579]	31%
COC(=O)c1cccc(NC(=O)NC2CCN(c3ccnc(Nc4cc(OC)c(OC)c(OC)c4)n3)C2)c1 (centres unmarked) [GSK1379767]	0%
CS(=O)(=O)Nc1ccc(-c2ccnc3[nH]ccc23)cc1 [GSK993273]	1%
CCOC(=O)N1CCC(n2cnc(-c3ccc(F)cc3)c2-c2ccnc(N)n2)CC1 [SB-219952]	2%
CN1CCN(CCCNc2nccc(-c3c(-c4ccc(F)cc4)nn4cc(C(N)=O)ccc34)n2)CC1 [GW622475]	0%
Cl.Nc1n[nH]c2cc(-c3ccccn3)ccc12 [GSK2189892]	0%
CC(=O)c1c(-c2ccncc2)[nH]c(-c2ccncc2)c1C [GW493036]	0%

Structure (SMILES)	%Inh
CS(=O)(=O)c1cccc(CNc2nc(Nc3ccc4c(c3)[C@@H]3C[C@@H]4CNC3=O)ncc2C(F)(F)F)c1	93.2%
CNC(=O)c1ccccc1Nc1nc(Nc2cccc(CS(C)(=O)=O)c2)ncc1C.O=CO [GSK1520489]	99.9%
Cn1cc(-c2cccc3c(N)c(C(N)=O)nnc23)cn1	0%
Cn1ccc2ncnc(Oc3ccc(NC(=O)Nc4cccc(C(F)(F)F)c4)c(F)c3)c21	51%
Nc1nccc(-c2ccc3c(N)n[nH]c3c2)n1 [GSK1034945]	0%
COc1cccc(C2=C(Nc3cccc(Cl)c3)C(=O)NC2=O)c1 [SB-341556]	21%
CCn1c(-c2nonc2N)nc2cncc(CNC3CCNCC3)c21.Cl [SB-747651]	5%
Cn1ccc2ncnc(Oc3ccc(NC(=O)Nc4cncc(C(F)(F)F)c4)c(Cl)c3)c21	35%
C[C@@H]1CCN(C(=O)N2CCCC2)C[C@@H]1N(C)c1ncnc2[nH]ccc12	9%
CC(C)S(=O)(=O)N1CCN(Cc2ccc3c(c2)nc(NC(=O)c2ccsc2)n3C[C@H](O)c2ccccc2)CC1 [GW635815]	2%
C[C@@H]1CNc2c(sc3ccc4nc(-c5ccc(O)cc5)ccc4c23)C(=O)N1	10%
c1ccc(Oc2ccc(Nc3ccnc4ccc(-c5ccccn5)cc34)cc2)cc1 [GW407034]	0%
Cn1ccc2ncnc(Oc3ccc(NC(=O)Nc4ccnc(C(F)(F)F)c4)c(Cl)c3)c21	10%
CC(=O)Nc1ccc(-c2cc3ncnc(SCC(=O)O)c3s2)cc1	3%
COc1cccc(OC)c1C(=O)Nc1cccc(-c2nn3ccccc3c2-c2ccnc(Nc3cccc(F)c3)n2)c1 [GSK361065]	18%
COC(=O)c1cccc(NC(=O)NC2CCN(c3ccnc(NCc4ccc(F)cc4)n3)CC2)c1 [GSK1379860]	0%
CCn1c(-c2nonc2N)nc2cncc(Br)c21 [SB-738004]	0%
Cc1ccc(CC(=O)N2CCc3cc(-c4cn(C)c5ncnc(N)c45)ccc32)cc1 [GSK2634758]	5%

test system: ABL2; details: concentration: 1 μM,replicates: in singlicate; n = 1

Structure (SMILES)	%Inh
CN(c1ccc2c(c1)nc(NCc1ccc(F)cc1)n2C)c1ccnc(Nc2ccc(CS(C)(=O)=O)cc2)n1.Cl [GW813244]	75%
Cn1ccc2ncnc(Oc3ccc(NC(=O)Nc4cnn(C(C)(C)C)c4)c(Cl)c3)c21	11%
O=C(Nc1cccc(C(F)(F)F)c1)c1cccc(Oc2ccc3nccn3n2)c1	76%
COc1cc2ncn(-c3cc(OCC4CCCCC4)c(C(N)=O)s3)c2cc1OC [GSK204559]	14%
Cc1n[nH]c2cc(Nc3ccnc(Nc4cccc(CN5CCOCC5)c4)n3)ccc12 [GW682569]	23%
CS(=O)c1ccc(-c2coc3ccc(-c4n[nH]c(=O)o4)cc23)cc1 (centres unmarked)	0%
Cl.Cl.NC[C@H](CC1CCCCC1)NC(=O)c1ccc(-c2ccnc3[nH]ccc23)s1 [GSK1581428]	8%
Cl.c1ccc(Oc2ccc(Nc3ccnc4cc(-c5ccc(CN6CCNCC6)o5)ccc34)cc2)nc1 [GW567142]	42%
O=C(Nc1cccc(Oc2ccc3nccn3n2)c1)Nc1cccc(C(F)(F)F)c1	71%
Cc1nnc(-c2ccc3occ(-c4ccc(S(C)=O)cc4)c3n2)o1 (centres unmarked)	16%
Cc1ccc(C(=O)Nc2ccc(Oc3ccc4nc(NC(=O)C5CC5)cn4c3)c(F)c2)c(=O)n1-c1ccccc1	83%
C[C@@H](Oc1cc(-n2cnc3cc(-c4cnn(C)c4)ccc32)sc1C(N)=O)c1ccccc1Cl [GSK580432]	63%
CCN1CCN(CCCC(=O)Nc2n[nH]c3nc(-c4ccc(O)cc4)c(Br)cc23)CC1 [SB-731579]	100%
COC(=O)c1cccc(NC(=O)NC2CCN(c3ccnc(Nc4cc(OC)c(OC)c(OC)c4)n3)C2)c1 (centres unmarked) [GSK1379767]	1%
CS(=O)(=O)Nc1ccc(-c2ccnc3[nH]ccc23)cc1 [GSK993273]	16%
CCOC(=O)N1CCC(n2cnc(-c3ccc(F)cc3)c2-c2ccnc(N)n2)CC1 [SB-219952]	0%
CN1CCN(CCCNc2nccc(-c3c(-c4ccc(F)cc4)nn4cc(C(N)=O)ccc34)n2)CC1 [GW622475]	17%
Cl.Nc1n[nH]c2cc(-c3ccccn3)ccc12 [GSK2189892]	0%
CC(=O)c1c(-c2ccncc2)[nH]c(-c2ccncc2)c1C [GW493036]	7%

Structure (SMILES)	%Inh
CS(=O)(=O)c1cccc(CNc2nc(Nc3ccc4c(c3)[C@@H]3C[C@@H]4CNC3=O)ncc2C(F)(F)F)c1	66%
CNC(=O)c1ccccc1Nc1nc(Nc2cccc(CS(C)(=O)=O)c2)ncc1C.O=CO [GSK1520489]	99.4%
Cn1cc(-c2cccc3c(N)c(C(N)=O)nnc23)cn1	9%
Cn1ccc2ncnc(Oc3ccc(NC(=O)Nc4cccc(C(F)(F)F)c4)c(F)c3)c21	29%
Nc1nccc(-c2ccc3c(N)n[nH]c3c2)n1 [GSK1034945]	9%
COc1cccc(C2=C(Nc3cccc(Cl)c3)C(=O)NC2=O)c1 [SB-341556]	8%
CCn1c(-c2nonc2N)nc2cncc(CNC3CCNCC3)c21.Cl [SB-747651]	13%
Cn1ccc2ncnc(Oc3ccc(NC(=O)Nc4cncc(C(F)(F)F)c4)c(Cl)c3)c21	27%
C[C@@H]1CCN(C(=O)N2CCCC2)C[C@@H]1N(C)c1ncnc2[nH]ccc12	0%
CC(C)S(=O)(=O)N1CCN(Cc2ccc3c(c2)nc(NC(=O)c2ccsc2)n3C[C@H](O)c2ccccc2)CC1 [GW635815]	22%
C[C@@H]1CNc2c(sc3ccc4nc(-c5ccc(O)cc5)ccc4c23)C(=O)N1	3%
c1ccc(Oc2ccc(Nc3ccnc4ccc(-c5ccccn5)cc34)cc2)cc1 [GW407034]	17%
Cn1ccc2ncnc(Oc3ccc(NC(=O)Nc4ccnc(C(F)(F)F)c4)c(Cl)c3)c21	5%
CC(=O)Nc1ccc(-c2cc3ncnc(SCC(=O)O)c3s2)cc1	8%
COc1cccc(OC)c1C(=O)Nc1cccc(-c2nn3ccccc3c2-c2ccnc(Nc3cccc(F)c3)n2)c1 [GSK361065]	100%
COC(=O)c1cccc(NC(=O)NC2CCN(c3ccnc(NCc4ccc(F)cc4)n3)CC2)c1 [GSK1379860]	14%
CCn1c(-c2nonc2N)nc2cncc(Br)c21 [SB-738004]	0%
Cc1ccc(CC(=O)N2CCc3cc(-c4cn(C)c5ncnc(N)c45)ccc32)cc1 [GSK2634758]	24%
